Data reported in PubChem BioAssay (Tox21).
Inconclusive results are not listed. Activity calls are given as the source filed them. Unless noted, calls come from the whole dose curve; as a rule, active = well fitted curve in the direction sought with a large enough effect in the repeat runs; inconclusive = weak or mixed curves; inactive = no such curve, though single readings can be large; an effect the other way counts as inactive or inconclusive.

Legend:
[1] = molecular target: Aryl hydrocarbon receptor (Homo sapiens) (UniProt P35869); test: qHTS assay to identify small molecule that activate the aryl hydrocarbon receptor (AhR) signaling pathway (AID 743085);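 note: HG2L7.5c1 human HepG2 liver cells with stably integrated DRE-driven firefly reporter; series mostly up to about 70 µM; nearly all actives have a fitted effect of over 15% in size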
Chain of Aryl hydrocarbon receptor (Homo sapiens) (P35869 whole entry, looked up): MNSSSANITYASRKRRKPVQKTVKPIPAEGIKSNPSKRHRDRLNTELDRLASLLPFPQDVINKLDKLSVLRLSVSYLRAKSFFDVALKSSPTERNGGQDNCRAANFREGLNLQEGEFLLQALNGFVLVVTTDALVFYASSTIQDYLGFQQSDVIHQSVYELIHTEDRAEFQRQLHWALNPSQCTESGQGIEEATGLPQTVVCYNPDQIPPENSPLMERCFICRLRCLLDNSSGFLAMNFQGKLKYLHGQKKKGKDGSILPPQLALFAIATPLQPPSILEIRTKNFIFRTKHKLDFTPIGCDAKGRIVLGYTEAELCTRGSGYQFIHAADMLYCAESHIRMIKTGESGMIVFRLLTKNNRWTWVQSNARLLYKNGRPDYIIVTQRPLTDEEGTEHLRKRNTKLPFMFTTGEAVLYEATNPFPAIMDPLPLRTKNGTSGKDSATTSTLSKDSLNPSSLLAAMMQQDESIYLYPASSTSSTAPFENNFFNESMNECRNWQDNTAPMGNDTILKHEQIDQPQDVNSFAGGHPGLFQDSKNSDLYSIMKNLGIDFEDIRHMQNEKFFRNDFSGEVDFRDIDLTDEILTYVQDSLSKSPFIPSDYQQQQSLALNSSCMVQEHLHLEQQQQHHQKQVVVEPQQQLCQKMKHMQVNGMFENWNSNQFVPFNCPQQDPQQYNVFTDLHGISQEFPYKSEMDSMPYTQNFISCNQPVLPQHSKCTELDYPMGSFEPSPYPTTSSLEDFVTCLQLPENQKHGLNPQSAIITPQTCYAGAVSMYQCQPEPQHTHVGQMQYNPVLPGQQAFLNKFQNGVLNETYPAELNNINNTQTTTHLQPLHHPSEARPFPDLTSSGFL
Method in brief: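 Steps: seed HepG2-AhR-luc cells; allow 5 h at 37C; pin-transfer test compound or vehicle; incubate 24 h at 37C; add viability dye (30 min, 37C) and read fluorescence; add luciferase substrate (30 min, RT) and read luminescence.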

[2] = qHTS assay to identify small molecule that activate the aryl hydrocarbon receptor (AhR) signaling pathway - cell viability counter screen (AID 743086);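 note: HepG2 liver cells carrying the AhR DRE luciferase reporter; series mostly up to about 70 µM; nearly all actives have a fitted effect of over 45% in size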
Method in brief: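 Cytotoxicity counter screen: CellTiter-Fluor signal (30 min, 37 C) in 4000 HepG2 cells/well carrying the DRE-luciferase reporter, following 24 h compound exposure at 37 C.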

[3] = molecular target: Peroxisome proliferator-activated receptor gamma (Homo sapiens) (UniProt P37231); test: qHTS assay to identify small molecule agonists of the peroxisome proliferator-activated receptor gamma (PPARg) signaling pathway (AID 743094; active = well fitted activation curve with a large enough effect in the signal ratio in the repeat runs, not every such curve was filed as active; the % refers to the signal ratio)
Chain of Peroxisome proliferator-activated receptor gamma (Homo sapiens) (P37231 whole entry, looked up): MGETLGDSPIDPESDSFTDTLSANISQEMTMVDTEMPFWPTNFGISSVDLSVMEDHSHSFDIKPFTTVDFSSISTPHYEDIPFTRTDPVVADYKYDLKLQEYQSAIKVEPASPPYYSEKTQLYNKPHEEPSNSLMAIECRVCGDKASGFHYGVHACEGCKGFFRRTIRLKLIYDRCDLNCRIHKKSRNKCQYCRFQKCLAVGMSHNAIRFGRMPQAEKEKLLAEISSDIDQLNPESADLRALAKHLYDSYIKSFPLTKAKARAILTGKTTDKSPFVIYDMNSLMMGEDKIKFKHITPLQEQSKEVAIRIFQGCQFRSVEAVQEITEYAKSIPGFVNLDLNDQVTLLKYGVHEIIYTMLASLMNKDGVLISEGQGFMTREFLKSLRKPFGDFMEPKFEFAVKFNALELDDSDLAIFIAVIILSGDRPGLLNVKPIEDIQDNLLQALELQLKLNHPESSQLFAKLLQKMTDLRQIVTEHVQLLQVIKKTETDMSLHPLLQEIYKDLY
Method in brief: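 Agonist activity was taken from a beta-lactamase reporter (FRET substrate, 1 h at room temperature) in HEK293H cells carrying a PPARg UAS-bla construct. Compounds in DMSO were incubated 17 h at 37C after a 5 h cell pre-incubation.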

[4] = qHTS assay for small molecule agonists of the antioxidant response element (ARE) signaling pathway - cell viability counter screen (AID 743203; calls by dose curve; note: nearly all actives have a fitted effect of over 55% in size)
Method in brief: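 Viability counter screen: CellTiter-Glo luminescence, read after 30 min at room temperature, in ARE-bla HepG2 wells. Compound exposure lasted 16 h at 37C/5% CO2, following a 5 h pre-incubation of the cells after plating.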

[5] = qHTS assay for small molecule activators of the heat shock response signaling pathway - cell viability counter screen (AID 743209); note: nearly all actives have a fitted effect of over 50% in size
Method in brief: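 Cytotoxicity counter screen run in the same wells as the heat-shock bla reporter assay: HeLa HSE-bla cells, 5 h compound exposure at 37 C, viability read by CellTiter-Glo luminescence.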

[6] = qHTS assay to identify small molecule agonists of the peroxisome proliferator-activated receptor delta (PPARd) signaling pathway - cell viability counter screen (AID 743211); note: nearly all actives have a fitted effect of over 55% in size
Method in brief: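 Viability of GeneBLAzer PPARd UAS-bla HEK293H cells was assessed after 17 h compound incubation at 37C, using CellTiter-Glo reagent added after the reporter read and luminescence recorded 30 min later.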

[7] = qHTS assay to identify small molecule agonists of the farnesoid-X-receptor (FXR) signaling pathway - cell viability counter screen (AID 743218); note: nearly all actives have a fitted effect of over 45% in size
Method in brief: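 Viability counter screen in the same wells: CellTiter-Glo luminescence, 30 min room-temperature incubation, measured after the beta-lactamase read. Cells were GeneBLAzer FXR-UAS-bla HEK 293T, compound-treated 16 h at 37C.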

[8] = qHTS assay to identify small molecule antagonists of the farnesoid-X-receptor (FXR) signaling pathway - cell viability counter screen (AID 743221; active = well fitted cell-killing curve with a large enough effect in the repeat runs, not every such curve was filed as active; note: nearly all actives have a fitted effect of over 50% in size)
Method in brief: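 Quantitative HTS of the Tox21 10K library run in parallel with the beta-lactamase reporter read. HEK 293T cells carrying a UAS-driven bla reporter got compound and 50 uM CDCA (final) for 16 h; ATP-based luminescence followed.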

[9] = molecular target: Vitamin D3 receptor (Homo sapiens) (UniProt P11473); test: qHTS assay to identify small molecule agonists of the vitamin D receptor (VDR) signaling pathway (AID 743222; calls by dose curve)
Chain of Vitamin D3 receptor (Homo sapiens) (P11473 whole entry, looked up): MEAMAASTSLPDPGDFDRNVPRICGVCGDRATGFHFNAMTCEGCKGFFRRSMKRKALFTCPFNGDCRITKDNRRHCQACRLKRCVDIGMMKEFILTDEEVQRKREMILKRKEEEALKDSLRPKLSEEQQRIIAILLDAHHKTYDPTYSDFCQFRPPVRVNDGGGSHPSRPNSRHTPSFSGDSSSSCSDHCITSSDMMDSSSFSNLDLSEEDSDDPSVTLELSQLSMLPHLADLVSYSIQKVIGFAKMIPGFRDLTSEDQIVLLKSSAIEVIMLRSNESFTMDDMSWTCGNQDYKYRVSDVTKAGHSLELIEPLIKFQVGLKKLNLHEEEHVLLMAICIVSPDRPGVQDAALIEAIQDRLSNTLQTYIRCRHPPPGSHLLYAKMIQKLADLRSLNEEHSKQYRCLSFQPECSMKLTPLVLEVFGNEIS
Method in brief: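 Agonist mode, beta-lactamase reporter: fluorescence from LiveBLAzer B/G FRET substrate (2 h, room temperature) read after 16 h compound treatment at 37 C of VDR-bla cells, which were pre-incubated 4 h after seeding.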

[10] = molecular target: Vitamin D3 receptor (Homo sapiens) (UniProt P11473); test: qHTS assay to identify small molecule antagonists of the vitamin D receptor (VDR) signaling pathway (AID 743223; active = well fitted inhibition curve with a large enough effect in the signal ratio in the repeat runs, not every such curve was filed as active; the % refers to the signal ratio)
Method in brief: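 Fluorescence from LiveBLAzer B/G FRET substrate, read after 2 h at room temperature, reflects beta-lactamase reporter activity in VDR-bla cells treated 16 h at 37C with compounds and agonist 1alpha,25-dihydroxyvitamin D3 (3 nM final).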

[11] = qHTS assay to identify small molecule antagonists of the peroxisome proliferator-activated receptor gamma (PPARg) signaling pathway - cell viability counter screen (AID 743194); note: nearly all actives have a fitted effect of over 55% in size
Method in brief: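 Viability was measured as CellTiter-Glo luminescence in GeneBLAzer PPARg UAS-bla HEK293H cells. These cells had been exposed 17 h at 37 C to compounds together with rosiglitazone at 50 nM final, with the beta-lactamase readout taken in the same wells.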

[12] = qHTS assay for small molecule activators of the heat shock response signaling pathway (AID 743210; active = well fitted activation curve with a large enough effect in the signal ratio in the repeat runs, with a control signal flat, not every such curve was filed as active; the % refers to the signal ratio;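 note: HeLa cells with beta-lactamase reporter driven by heat shock elements; series mostly up to about 63 µM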)
Method in brief: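 Fluorescence from a cleaved B/G FRET substrate (2.5 h, room temp) reports HSE-driven beta-lactamase in HeLa cells treated 5 h at 37 C with DMSO-dissolved compounds.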

[13] = molecular target: Peroxisome proliferator-activated receptor delta (Homo sapiens) (UniProt Q03181); test: qHTS assay to identify small molecule agonists of the peroxisome proliferator-activated receptor delta (PPARd) signaling pathway (AID 743212; calls by dose curve;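 note: HEK293H cells with PPARd UAS beta-lactamase reporter GeneBLAzer system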)
Chain of Peroxisome proliferator-activated receptor delta (Homo sapiens) (Q03181 whole entry, looked up): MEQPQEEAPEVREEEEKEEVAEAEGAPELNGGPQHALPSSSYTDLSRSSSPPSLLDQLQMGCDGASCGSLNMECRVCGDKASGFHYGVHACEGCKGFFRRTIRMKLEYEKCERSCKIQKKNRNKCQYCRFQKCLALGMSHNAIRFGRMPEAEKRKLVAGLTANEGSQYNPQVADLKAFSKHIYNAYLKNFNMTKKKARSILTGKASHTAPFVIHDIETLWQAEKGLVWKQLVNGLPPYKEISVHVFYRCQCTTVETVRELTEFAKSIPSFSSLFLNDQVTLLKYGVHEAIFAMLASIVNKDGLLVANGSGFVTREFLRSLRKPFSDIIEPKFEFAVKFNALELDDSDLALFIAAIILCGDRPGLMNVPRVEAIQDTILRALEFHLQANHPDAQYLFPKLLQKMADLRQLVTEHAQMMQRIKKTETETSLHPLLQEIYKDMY
Method in brief: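 Steps: seed PPARd-bla HEK293H cells; incubate 5 h, 37 C, 5% CO2; add compounds in DMSO; incubate, 37 C; add LiveBLAzer B/G FRET substrate; hold 2 h at room temperature; measure fluorescence.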

[14] = qHTS assay to identify small molecule antagonists of the peroxisome proliferator-activated receptor delta (PPARd) signaling pathway - cell viability counter screen (AID 743213); note: nearly all actives have a fitted effect of over 50% in size
Method in brief: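 PPARd-bla HEK293H cells (3000/well) got compound plus 300 nM L165041 agonist for 17 h at 37 C. Viability in the same wells came from CellTiter-Glo luminescence after 30 min at room temperature.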

[15] = molecular target: Peroxisome proliferator-activated receptor delta (Homo sapiens) (UniProt Q03181); test: qHTS assay to identify small molecule antagonists of the peroxisome proliferator-activated receptor delta (PPARd) signaling pathway (AID 743215; active = well fitted inhibition curve with a large enough effect in the signal ratio in the repeat runs, not every such curve was filed as active; the % refers to the signal ratio;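 note: cells stimulated with agonist L165041 at 300 nM final during compound exposure; series mostly up to about 62 µM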)
Method in brief: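 Agonist L165041 (300 nM final) added with compound to PPARd-bla HEK293H UAS-bla reporter cells; 17 h incubation at 37 C. Read-out: LiveBLAzer FRET substrate, 2 h at room temperature, fluorescence intensity.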

[16] = molecular target: Peroxisome proliferator-activated receptor gamma (Homo sapiens) (UniProt P37231); test: qHTS assay to identify small molecule antagonists of the peroxisome proliferator-activated receptor gamma (PPARg) signaling pathway (AID 743191; calls by dose curve; note: series mostly up to about 63 µM; nearly all actives have a fitted effect of over 30% in size)
Method in brief: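 Beta-lactamase reporter under UAS control in HEK293H PPARg-bla cells; compound treatment 17 h at 37C. Read-out: fluorescence intensity after 1 h room-temperature incubation with LiveBLAzer B/G FRET substrate.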

[17] = qHTS assay for small molecule agonists of the antioxidant response element (ARE) signaling pathway (AID 743202; active = well fitted activation curve with a large enough effect in the signal ratio in the repeat runs, not every such curve was filed as active; the % refers to the signal ratio)
Method in brief: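 Beta-lactamase reporter activity, read as fluorescence intensity, reflects ARE/Nrf2 pathway induction in HepG2 cells after 16 h compound exposure at 37 C; substrate loading was 2 h at room temperature.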

[18] = molecular target: Bile acid receptor (Homo sapiens) (UniProt Q96RI1); test: qHTS assay to identify small molecule antagonists of the farnesoid-X-receptor (FXR) signaling pathway (AID 743217; active = well fitted inhibition curve with a large enough effect in the signal ratio in the repeat runs, not every such curve was filed as active; the % refers to the signal ratio)
Chain of Bile acid receptor (Homo sapiens) (Q96RI1 whole entry, looked up): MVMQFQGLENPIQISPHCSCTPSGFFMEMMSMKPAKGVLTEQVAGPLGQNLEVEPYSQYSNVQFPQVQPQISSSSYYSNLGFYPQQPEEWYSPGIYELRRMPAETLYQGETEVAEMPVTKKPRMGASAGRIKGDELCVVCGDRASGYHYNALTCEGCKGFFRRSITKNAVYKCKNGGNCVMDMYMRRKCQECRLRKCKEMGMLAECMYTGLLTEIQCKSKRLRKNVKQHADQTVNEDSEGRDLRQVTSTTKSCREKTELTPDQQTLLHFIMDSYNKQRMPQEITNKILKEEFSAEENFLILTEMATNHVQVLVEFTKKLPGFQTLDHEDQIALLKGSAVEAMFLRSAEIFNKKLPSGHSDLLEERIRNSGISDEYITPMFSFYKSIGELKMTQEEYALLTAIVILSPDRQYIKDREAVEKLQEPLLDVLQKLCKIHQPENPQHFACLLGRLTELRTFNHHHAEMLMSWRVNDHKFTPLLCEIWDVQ
Method in brief: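 Antagonist mode: chenodeoxycholic acid at 50 uM final stimulates a UAS-driven beta-lactamase reporter in HEK 293T FXR-bla cells during 16 h, 37C compound exposure. Read-out is FRET substrate fluorescence after 2 h at room temperature.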

[19] = molecular target: Bile acid receptor (Homo sapiens) (UniProt Q96RI1); test: qHTS assay to identify small molecule agonists of the farnesoid-X-receptor (FXR) signaling pathway (AID 743220; active = well fitted activation curve with a large enough effect in the signal ratio in the repeat runs, not every such curve was filed as active; the % refers to the signal ratio)
Method in brief: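 FXR-UAS-bla HEK 293T cells carrying a UAS-driven beta-lactamase reporter were plated for 5 h at 37C/5% CO2, then exposed to DMSO-dissolved Tox21 10K compounds for 16 h at 37C. A LiveBLAzer B/G FRET substrate was loaded for 2 h at room temperature before fluorescence reading.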

Measured: Potency

COc1cccc(OC)c1C(=O)N[C@@H]1C(=O)N2[C@@H]1SC(C)(C)[C@@H]2C(=O)O
inactive: [1] | [2] | [3] | [4] | [5] | [6] | [7] | [8] | [9] | [10]

O=S(=O)(O)c1cccc2ccccc12
inactive: [2] | [3] | [11] | [4] | [5] | [12] | [13] | [14] | [15] | [8]

Cc1ccc(-c2ccccc2C#N)cc1
not listed: [1] | [2] | [3] | [12] | [14]
inactive: all other assays above

O=C1NC(=O)C2CC=CCC12 (stereo not given)
not listed: [1] | [3] | [5] | [11] | [13] | [15] | [16]
inactive: all other assays above

COCCOC[C@H](CC1(C(=O)NC2CCC(C(=O)O)CC2)CCCC1)C(=O)Oc1ccc2c(c1)CCC2 (stereo not given in full)
not listed: [10] | [11] | [13] | [16] | [17] | [18] | [19]
inactive: all other assays above

Cc1ncc(COP(=O)(O)O)c(C=O)c1O
not listed: [5] | [6] | [12] | [14] | [15] | [17] | [18] | [19]
inactive: all other assays above

Cc1nc(C2CCCCC2)c(-c2ccc(S(N)(=O)=O)c(F)c2)o1
not listed: [1] | [2] | [3] | [13] | [15] | [16] | [17] | [18]
inactive: all other assays above

CCN(C=O)CC
inactive: [4] | [5] | [12] | [6] | [14] | [18] | [7] | [19] | [8] | [10]
